The text below walks through data of ChEMBL document CHEMBL1961873, “Compounds: GSK PKIS; Assays: Nanosyn kinase panel” (2012).

The target of assay [1] is Serine/threonine-protein kinase PAK 6 (Homo sapiens) (UniProt Q9NQU5). The settings on record: at 1 µM.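 Further: values are mean percent inhibition of PAK6 kinase.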
The test system of assay [2] is Tyrosine-protein kinase ABL1 (Homo sapiens), P00519 [E255K]. The settings on record: at 0.1 µM.
Assay [3] has the same test system. The following applies: at 1 µM.
Assay [4] deals with Tyrosine-protein kinase ABL1 (Homo sapiens), P00519 [H396P]. The following applies: at 0.1 µM.
Assay [5] shares this test system. The settings on record: at 1 µM.
Assay [6] has as its system Tyrosine-protein kinase ABL1 (Homo sapiens), P00519 [M351T]. The settings on record: at 0.1 µM.
The test system is the same in assay [7]. The settings on record: at 1 µM.
In assay [8] the test system is Tyrosine-protein kinase ABL1 (Homo sapiens), P00519 [Q252H]. The settings on record: at 0.1 µM.
Assay [9] has the same test system. The settings on record: at 1 µM.
The subject of assay [10] is Tyrosine-protein kinase ABL1 (Homo sapiens), P00519 [T315I]. The following applies: at 0.1 µM.

Serine/threonine-protein kinase PAK 6 (Homo sapiens), sequence (Q9NQU5 whole entry, looked up): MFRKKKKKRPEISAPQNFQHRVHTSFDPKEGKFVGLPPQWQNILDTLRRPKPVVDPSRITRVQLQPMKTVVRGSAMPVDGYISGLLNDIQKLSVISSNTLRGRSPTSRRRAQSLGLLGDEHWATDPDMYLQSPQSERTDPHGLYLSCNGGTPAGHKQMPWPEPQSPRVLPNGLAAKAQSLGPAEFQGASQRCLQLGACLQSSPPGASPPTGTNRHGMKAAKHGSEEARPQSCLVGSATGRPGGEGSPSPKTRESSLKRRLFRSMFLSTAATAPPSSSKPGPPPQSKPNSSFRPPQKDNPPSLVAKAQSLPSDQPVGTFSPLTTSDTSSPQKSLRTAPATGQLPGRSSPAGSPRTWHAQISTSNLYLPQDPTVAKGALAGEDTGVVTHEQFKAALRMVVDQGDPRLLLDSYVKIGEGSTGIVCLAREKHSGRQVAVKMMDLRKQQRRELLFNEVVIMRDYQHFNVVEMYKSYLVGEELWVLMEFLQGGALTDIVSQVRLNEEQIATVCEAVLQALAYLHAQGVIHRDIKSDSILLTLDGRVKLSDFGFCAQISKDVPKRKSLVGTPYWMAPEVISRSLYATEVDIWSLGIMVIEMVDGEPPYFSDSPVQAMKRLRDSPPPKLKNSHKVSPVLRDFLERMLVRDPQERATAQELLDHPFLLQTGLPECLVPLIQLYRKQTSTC

For the compound `CCOc1ccc2c(-c3ccnc(Nc4cc(OC)cc(C(F)(F)F)c4)n3)cnn2n1`, the inhibition in [1] worked out at 3.48%; in assay [2], 0.14%; in [3], 4.02%; in assay [4] it was 0.25%; in [5], 6.23%; in assay [6] it was 2.11%. Also, the inhibition in [7] is 7.2%; in assay [8], 1.15%; in [9] it was 6.33%; in assay [10], 0.17%.
In the case of `O=C(O[C@H]1CN[C@H](C#Cc2cc3ncnc(Nc4ccc5c(ccn5Cc5cc(F)ccc5F)c4)c3s2)C1)N1CCOCC1`, the inhibition in assay [1] is -0.57%; in assay [2], 1.52%; in assay [3] it was 3.53%; in [4], 4.04%; in [5], 8.92%; in assay [6], 1.92%. The inhibition in assay [7] was found to be 3.98%; in assay [8], 3.74%; in [9] it was 3.88%; in assay [10], 3.97%.
With `COc1cccc(Nc2nccc(-c3cnn4ncccc34)n2)c1`, the inhibition in [1] is 5.36%; in assay [2], 5.54%; in assay [3], 23.1%; in [4] it was 8.68%; in assay [5], 41.2%; in assay [6] it was 8.35%. Besides, the inhibition was 45% in [7], 9.38% in assay [8], 46.5% in [9] and 3.94% in assay [10].
Regarding `CCS(=O)(=O)c1ccc(OC)c(Nc2ncc(-c3cccc(F)c3)o2)c1`, the inhibition is -6.17% in assay [1]; 30.8% in assay [2]; 80.4% in assay [3]; 40.8% in assay [4]; 85.8% in [5]; 38.6% in [6]. The inhibition was 85% in [7], 41.9% in assay [8], 86.4% in assay [9] and 4.78% in assay [10].
On to `COC(=O)Nc1nc2cc(Oc3ccc(NC(=O)Nc4ccccc4)cc3)ccc2[nH]1`, for which the inhibition in [1] is -2.94%; in [2], 4.95%; in assay [3], 11.4%; in assay [4] it was 14.1%; in assay [5], 41%; in assay [6] it was 28.9%. Moreover, the inhibition in assay [7] was 47.8%; in assay [8], 22.5%; in assay [9], 51.8%; in assay [10], 15.9%.
For `COc1cc(N2CCN(C(C)C)CC2)ccc1Nc1nc(Nc2cccc(F)c2C(=O)O)c2cc[nH]c2n1`, the inhibition in assay [1] was -0.16%; in assay [2], 3.61%; in [3], 5.65%; in assay [4], 1.72%; in assay [5], 3.69%; in [6], 1.07%. Further, the inhibition in assay [7] was 2.29%; in assay [8], 4.74%; in [9] it was 5.16%; in assay [10] it was 3.83%.
For the compound `CS(=O)(=O)Nc1ccc(-c2cc(-c3ccccc3)cc(C(N)=O)c2N)cc1`, the inhibition in assay [1] was -8.25%; in assay [2], 1.39%; in assay [3], 2.13%; in assay [4], 1.72%; in [5], 3.82%; in [6] it was 0.69%. The inhibition in assay [7] turned out to be 2.62%; in assay [8], 2.8%; in assay [9], 3.07%; in assay [10], 0.02%.
With `CCS(=O)(=O)c1ccc(OC)c(Nc2ncc(-c3cccc(C(C)=O)c3)o2)c1`, the inhibition in assay [1] turned out to be 7.27%; in [2] it was 15.3%; in [3] it was 61.6%; in [4] it was 19.3%; in [5] it was 67.3%; in assay [6], 20.5%. In addition, the inhibition turned out to be 68.5% in assay [7], 30.4% in [8], 78% in assay [9] and 2.67% in [10].
Take `OCCCNc1nccc(-c2c(-c3ccc(F)cc3)nn3cc(C(F)(F)F)ccc23)n1`: the inhibition is -2.02% in assay [1]; 3.05% in assay [2]; 3.11% in assay [3]; 3.42% in assay [4]; 3.33% in assay [5]; 2.71% in assay [6]. Also, the inhibition in assay [7] is 3%; in [8] it was 4.61%; in [9], 3.52%; in assay [10] it was 1.5%.
For the compound `Fc1ccc(Nc2nccc(-c3c(-c4ccc(C(F)(F)F)cc4)nn4ncccc34)n2)cc1F`, the inhibition in assay [1] came out at 1.02%; in [2], 0.93%; in assay [3] it was 3.19%; in assay [4] it was 3.64%; in [5] it was 1.04%; in assay [6], 2.73%. The inhibition in assay [7] was 2.45%; in assay [8], 3.28%; in assay [9], -0.3%; in [10], 3.85%.
On to `O=C(O[C@H]1CN[C@H](C#Cc2cc3ncnc(Nc4ccc(OCc5cccc(F)c5)c(Cl)c4)c3s2)C1)N1CCOCC1`, for which the inhibition in assay [1] is -5.21%; in assay [2], 0.66%; in assay [3] it was 4.53%; in assay [4] it was 3.67%; in assay [5] it was 5.92%; in assay [6], 2.25%. The inhibition stood at 4.53% in assay [7], 3.47% in assay [8], 2.92% in assay [9] and 4.04% in [10].
For the compound `CS(=O)(=O)CCNCc1ccc(-c2ccc3ncnc(Nc4ccc(OCc5ccccc5)cc4)c3c2)o1`, the inhibition in [1] was -0.08%; in assay [2], 2.13%; in assay [3] it was 3.38%; in assay [4] it was 4.24%; in assay [5], 5.36%; in assay [6], 2.42%. For the same compound, the inhibition in assay [7] was found to be 4.54%; in [8], 3.95%; in [9] it was 5.12%; in assay [10] it was 1.78%.
Regarding `Cn1c(-c2nonc2N)nc2cnccc21`, the inhibition was 0.39% in assay [1]; 2.74% in assay [2]; 1.01% in assay [3]; 2.83% in [4]; 2.87% in [5]; 1.44% in assay [6]. In addition, the inhibition in assay [7] is 2.81%; in assay [8] it was 2.07%; in assay [9] it was 1.71%; in assay [10], 0.03%.
As to `COc1ccccc1-c1cc(/C=C2\C(=O)Nc3ncc(Br)cc32)cc(Br)c1O`, the inhibition is -6.64% in assay [1]; 5.22% in assay [2]; 22.3% in assay [3]; 6.17% in [4]; 21.9% in assay [5]; 5.09% in assay [6]. Moreover, the inhibition in assay [7] was determined as 19.8%; in assay [8] it was 6.3%; in [9] it was 20.5%; in [10], 1.82%.
Regarding `c1cnn2ncc(-c3ccnc(NCCCN4CCOCC4)n3)c2c1`, the inhibition in [1] was -5.92%; in assay [2], 1.77%; in assay [3], 1.98%; in assay [4] it was 3.45%; in assay [5] it was 3.75%; in assay [6] it was 1.48%. In addition, the inhibition turned out to be 0.71% in [7], 3.41% in [8], 2.1% in assay [9] and 2.37% in assay [10].
